{"source": "the supplement of paper PMC9262897", "about": "“Low-cost anti-mycobacterial drug discovery using engineered E. coli” (Nature Communications, 2022)", "note": "Where a name gives a salt, the structure may show the parent alone. ± gives the standard deviation of the averaged measurements."}
{"test_system": "E. coli TESEC Mtb DapB", "assay": "growth (OD600 after 10 h); higher = more growth (less inhibition)", "details": "arabinose induction (level): High; compound 0.1 mM; raw OD600 reference: median of DMSO wells […], cell-free background 0.041", "description": "(§1)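 TESEC E. coli strains in which the native enzyme is deleted and replaced by arabinose-inducible Mtb Asd, DapB, CysH or TrpD, each grown in its selective medium. Strains were screened against the Prestwick library at 0.1 mM and 1% DMSO in 384-well format at low and high arabinose induction. Growth is read as OD600 after 10 h in triplicate.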"}
{"smiles": "C[C@@H]1[C@H](O)[C@@H](C)/C=C/C=C/C=C/C=C/C=C/C=C/C=C/[C@H](O[C@@H]2O[C@H](C)[C@@H](O)[C@H](N)[C@@H]2O)C[C@@H]2O[C@](O)(C[C@@H](O)C[C@@H](O)[C@H](O)CC[C@@H](O)C[C@@H](O)CC(=O)O[C@H]1C)C[C@H](O)[C@H]2C(=O)O", "note": "[Amphotericin B]", "growth": "0.208 ± 0.019"}
{"smiles": "Cc1cccc(N(C)C(=S)Oc2ccc3ccccc3c2)c1", "note": "[Tolnaftate]", "growth": "0.174 ± 0.012"}
{"smiles": "CC(=O)c1ccc2c(c1)N(CCCN(C)C)c1ccccc1S2", "note": "[Acetopromazine maleate salt]", "growth": "0.188 ± 0.012"}
{"smiles": "C=CCN1CCCC1CNC(=O)c1cc2nn[nH]c2cc1OC", "note": "(stereo not given) [Alizapride HCl]", "growth": "0.217 ± 0.022"}
{"smiles": "CN1CCC(=C2c3ccccc3CCc3cccnc32)CC1", "note": "[Azatadine maleate]", "growth": "0.18 ± 0.014"}
{"smiles": "CCCCc1nc(Cl)c(CO)n1Cc1ccc(-c2ccccc2-c2nnn[nH]2)cc1", "note": "[Losartan]", "growth": "0.195 ± 0.015"}
{"smiles": "COC(=O)[C@@H]1[C@H]2C[C@H]3c4[nH]c5ccccc5c4CCN3C[C@@H]2CC[C@@H]1O", "note": "[Yohimbine hydrochloride]", "growth": "0.166 ± 0.01"}
{"smiles": "CN1CCC(=C2c3ccccc3Sc3ccccc32)CC1", "note": "[Pimethixene maleate]", "growth": "0.15 ± 0.011"}
{"smiles": "N=C(N=C(N)N)N1CCOCC1", "note": "[Moroxidine hydrochloride]", "growth": "0.203 ± 0.0065"}
{"smiles": "CC1(C)O[C@@H]2C[C@H]3[C@@H]4C[C@H](F)C5=CC(=O)C=C[C@]5(C)[C@H]4[C@@H](O)C[C@]3(C)[C@]2(C(=O)CO)O1", "note": "[Flunisolide]", "growth": "0.214 ± 0.021"}
{"smiles": "CN(CCOc1ccc(CC2SC(=O)NC2=O)cc1)c1ccccn1", "note": "(stereo not given) [Rosiglitazone Hydrochloride]", "growth": "0.177 ± 0.015"}
{"smiles": "CC(=O)OCC(=O)NCCCOc1cccc(CN2CCCCC2)c1", "note": "[Roxatidine Acetate HCl]", "growth": "0.185 ± 0.016"}
{"smiles": "COc1ccc2cc([C@H](C)C(=O)O)ccc2c1", "note": "[Naproxen]", "growth": "0.18 ± 0.062"}
{"smiles": "CN(C/C=C/C#CC(C)(C)C)Cc1cccc2ccccc12", "note": "[Terbinafine]", "growth": "0.182 ± 0.047"}
{"smiles": "CC(C)[C@H](N)C(=O)OCCOCn1cnc2c(=O)nc(N)[nH]c21", "note": "[Valacyclovir hydrochloride]", "growth": "0.179 ± 0.011"}
{"smiles": "COc1cc(NS(=O)(=O)c2ccc(N)cc2)nc(OC)n1", "note": "[Sulfadimethoxine]", "growth": "0.192 ± 0.0042"}
{"smiles": "Clc1ccc(Cn2c(CN3CCCC3)nc3ccccc32)cc1", "note": "[Clemizole hydrochloride]", "growth": "0.156 ± 0.027"}
{"smiles": "CCOC(=O)O[C@]1(C(=O)COC(=O)CC)CC[C@H]2[C@@H]3CCC4=CC(=O)C=C[C@]4(C)[C@H]3[C@@H](O)C[C@@]21C", "note": "[Prednicarbate]", "growth": "0.193 ± 0.008"}
{"smiles": "CC(=O)OCC(=O)[C@@]12OC(C)(C)O[C@@H]1C[C@H]1[C@@H]3C[C@H](F)C4=CC(=O)C=C[C@]4(C)[C@@]3(F)[C@@H](O)C[C@@]12C", "note": "[Fluocinonide]", "growth": "0.222 ± 0.013"}
{"smiles": "CN(c1nccc(=O)[nH]1)C1CCN(c2nc3ccccc3n2Cc2ccc(F)cc2)CC1", "note": "[Mizolastine]", "growth": "0.2 ± 0.039"}
{"test_system": "E. coli TESEC Mtb DapB", "assay": "growth (OD600 after 10 h); higher = more growth (less inhibition)", "details": "arabinose induction (level): Low; compound 0.1 mM; raw OD600 reference: median of DMSO wells 0.227, cell-free background 0.041", "description": "as §1"}
{"smiles": "C[C@@H]1[C@H](O)[C@@H](C)/C=C/C=C/C=C/C=C/C=C/C=C/C=C/[C@H](O[C@@H]2O[C@H](C)[C@@H](O)[C@H](N)[C@@H]2O)C[C@@H]2O[C@](O)(C[C@@H](O)C[C@@H](O)[C@H](O)CC[C@@H](O)C[C@@H](O)CC(=O)O[C@H]1C)C[C@H](O)[C@H]2C(=O)O", "note": "[Amphotericin B]", "growth": "0.237 ± 0.046"}
{"smiles": "Cc1cccc(N(C)C(=S)Oc2ccc3ccccc3c2)c1", "note": "[Tolnaftate]", "growth": "0.243 ± 0.029"}
{"smiles": "CC(=O)c1ccc2c(c1)N(CCCN(C)C)c1ccccc1S2", "note": "[Acetopromazine maleate salt]", "growth": "0.217 ± 0.021"}
{"smiles": "C=CCN1CCCC1CNC(=O)c1cc2nn[nH]c2cc1OC", "note": "(stereo not given) [Alizapride HCl]", "growth": "0.201 ± 0.017"}
{"smiles": "CN1CCC(=C2c3ccccc3CCc3cccnc32)CC1", "note": "[Azatadine maleate]", "growth": "0.186 ± 0.018"}
{"smiles": "CCCCc1nc(Cl)c(CO)n1Cc1ccc(-c2ccccc2-c2nnn[nH]2)cc1", "note": "[Losartan]", "growth": "0.228 ± 0.018"}
{"smiles": "COC(=O)[C@@H]1[C@H]2C[C@H]3c4[nH]c5ccccc5c4CCN3C[C@@H]2CC[C@@H]1O", "note": "[Yohimbine hydrochloride]", "growth": "0.19 ± 0.012"}
{"smiles": "CN1CCC(=C2c3ccccc3Sc3ccccc32)CC1", "note": "[Pimethixene maleate]", "growth": "0.223 ± 0.069"}
{"smiles": "N=C(N=C(N)N)N1CCOCC1", "note": "[Moroxidine hydrochloride]", "growth": "0.245 ± 0.053"}
{"smiles": "CC1(C)O[C@@H]2C[C@H]3[C@@H]4C[C@H](F)C5=CC(=O)C=C[C@]5(C)[C@H]4[C@@H](O)C[C@]3(C)[C@]2(C(=O)CO)O1", "note": "[Flunisolide]", "growth": "0.241 ± 0.01"}
{"smiles": "CN(CCOc1ccc(CC2SC(=O)NC2=O)cc1)c1ccccn1", "note": "(stereo not given) [Rosiglitazone Hydrochloride]", "growth": "0.215 ± 0.028"}
{"smiles": "CC(=O)OCC(=O)NCCCOc1cccc(CN2CCCCC2)c1", "note": "[Roxatidine Acetate HCl]", "growth": "0.186 ± 0.0097"}
{"smiles": "COc1ccc2cc([C@H](C)C(=O)O)ccc2c1", "note": "[Naproxen]", "growth": "0.217 ± 0.027"}
{"smiles": "CN(C/C=C/C#CC(C)(C)C)Cc1cccc2ccccc12", "note": "[Terbinafine]", "growth": "0.218 ± 0.03"}
{"smiles": "CC(C)[C@H](N)C(=O)OCCOCn1cnc2c(=O)nc(N)[nH]c21", "note": "[Valacyclovir hydrochloride]", "growth": "0.186 ± 0.021"}
{"smiles": "COc1cc(NS(=O)(=O)c2ccc(N)cc2)nc(OC)n1", "note": "[Sulfadimethoxine]", "growth": "0.213 ± 0.015"}
{"smiles": "Clc1ccc(Cn2c(CN3CCCC3)nc3ccccc32)cc1", "note": "[Clemizole hydrochloride]", "growth": "0.212 ± 0.079"}
{"smiles": "CCOC(=O)O[C@]1(C(=O)COC(=O)CC)CC[C@H]2[C@@H]3CCC4=CC(=O)C=C[C@]4(C)[C@H]3[C@@H](O)C[C@@]21C", "note": "[Prednicarbate]", "growth": "0.237 ± 0.026"}
{"smiles": "CC(=O)OCC(=O)[C@@]12OC(C)(C)O[C@@H]1C[C@H]1[C@@H]3C[C@H](F)C4=CC(=O)C=C[C@]4(C)[C@@]3(F)[C@@H](O)C[C@@]12C", "note": "[Fluocinonide]", "growth": "0.234 ± 0.033"}
{"smiles": "CN(c1nccc(=O)[nH]1)C1CCN(c2nc3ccccc3n2Cc2ccc(F)cc2)CC1", "note": "[Mizolastine]", "growth": "0.174 ± 0.012"}
